Screens deposited in PubChem by National Center for Advancing Translational Sciences (NCATS).
An excerpt weighted towards active compounds, which were near 18% of everything screened.
KAT2A inh – inhibitors of human GCN5L2 histone acetyltransferase; Q92830; GCN5L2 HAT assay, ThioGlo1 CoA-SH fluorescence; Potency, µM (top dose mostly 58.9 µM), inactives show top-dose activity change, negative = inhibition, usual class: inhibitors; 390,000 compounds, 0.21% hits
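Compounds, pin-transferred from DMSO stocks, meet 20nM GCN5L2 for 15 min before the reaction begins with H3(1-25) peptide (75uM) and acetyl-CoA (70uM). Thiol-reactive ThioGlo1 reports CoA release over 20 min at room temperature.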
TDP1 cell noCPT – qHTS for Inhibitors of human tyrosyl-DNA phosphodiesterase 1 (TDP1): qHTS in cells in absence of CPT; Potency, µM (doses to about 46.2 µM), without a hit: top-dose activity change, negative = growth inhibition, usual class: inhibitors; DT40 Tdp1-/- hTDP1 cells, no CPT, ATP luminescence, 48 h; 420,000 compounds, 15% hits; also: nearly all actives have a fitted effect of over 55% in size
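Luminescent ATP content (CellTiter-Glo) served as the growth readout. Knockout chicken DT40 cells expressing human TDP1 were exposed to compounds without camptothecin for a minimum 48 hr at 37 °C.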
TDP1 block – inhibitors of human tyrosyl-DNA phosphodiesterase TDP1; Q9NUW8; recombinant TDP1, AlphaScreen DNA substrate cleavage; Potency, µM (doses to about 130 µM), for inactives: top-dose activity change, negative = inhibition, hits mostly inhibitors; 350,000 compounds, 0.28% hits; AID 485290; also: nearly all actives have a fitted effect of over 40% in size
Target sequence (Q9NUW8 whole entry, looked up): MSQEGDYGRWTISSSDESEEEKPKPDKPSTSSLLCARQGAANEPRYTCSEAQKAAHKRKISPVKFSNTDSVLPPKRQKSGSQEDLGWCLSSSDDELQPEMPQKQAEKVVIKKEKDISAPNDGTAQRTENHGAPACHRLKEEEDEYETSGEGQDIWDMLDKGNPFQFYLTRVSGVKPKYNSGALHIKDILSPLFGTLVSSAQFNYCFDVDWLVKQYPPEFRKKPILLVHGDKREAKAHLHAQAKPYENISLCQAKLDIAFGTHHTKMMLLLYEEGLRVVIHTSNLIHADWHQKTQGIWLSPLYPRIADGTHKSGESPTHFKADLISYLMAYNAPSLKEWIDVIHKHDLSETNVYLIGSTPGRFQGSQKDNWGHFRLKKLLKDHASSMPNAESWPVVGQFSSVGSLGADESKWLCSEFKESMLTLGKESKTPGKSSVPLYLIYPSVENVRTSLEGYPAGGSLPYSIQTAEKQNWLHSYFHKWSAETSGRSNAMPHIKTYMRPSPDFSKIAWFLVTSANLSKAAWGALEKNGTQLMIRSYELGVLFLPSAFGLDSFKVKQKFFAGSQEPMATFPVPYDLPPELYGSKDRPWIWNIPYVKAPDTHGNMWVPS
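Here, a 5' biotin and 3' phosphotyrosine-FITC DNA oligonucleotide reports Tdp1 activity: intact substrate bridges AlphaScreen beads, while cleavage leaves a 3' phosphate and drops signal. All incubations at room temperature.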
PLK1 PBD inh – blocks phosphopeptide binding to human PLK1 polo-box domain; Potency, µM, without a hit: max response, negative = inhibition, actives largely listed as inhibitors; AID 720504; P53350; 360,000 compounds, 2.8% hits; Plk1 PBD binding of FITC phosphopeptide, fluorescence polarization; also: series mostly up to about 57 µM; nearly all actives have a fitted effect of over 65% in size
TDP1 cell CPT – DT40-hTDP1 cell growth loss with CPT; chicken DT40 Tdp1-/-;hTDP1 cells + 20 nM CPT, ATP luminescence, 48 h; Potency, µM (top dose mostly 46.2 µM), without a hit: at the top dose activity change, negative = growth inhibition, hits mostly inhibitors; 420,000 compounds, 12% hits; also: nearly all actives have a fitted effect of over 55% in size
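Chicken DT40 Tdp1-/- cells complemented with human TDP1, 400 cells/well, exposed to compounds plus 20 nM camptothecin for at least 48 h at 37 C; viability read as ATP content by CellTiter-Glo luminescence.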
VDR inhibitor – inhibitors of human vitamin D receptor; AID 504847; VDR-SRC2-3 peptide fluorescence polarization, 2 h; P11473; Potency, µM, without a hit: max response, negative = inhibition, most hits filed as inhibitors; 400,000 compounds, 0.93% hits
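Two reagent solutions held at 4 deg C in the dark were dispensed, compounds pinned at 23 nl, and the mixture incubated 2 h at room temperature. Read-out: fluorescence polarization of VDR–SRC2-3 peptide binding.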
* hit, by the source's call; ! = not active in a repeat; [ ] = remark or other dose. Calls follow the shape of the dose curve; as a rule, active = well fitted curve in the direction sought with a large enough effect; inconclusive = small, poorly fitted or top-dose-only effect, or another doubt; inactive = no such curve, though single readings can be large; an effect the other way counts as inactive or inconclusive. % is scaled to controls: 0 for no effect and ±100 for the full control effect; potency is read from the fitted curve at half-maximal effect.

What do the screens show for `NC1CCCCC1N` (stereo not given)?
KAT2A inh: 20%; TDP1 block: 2%; VDR inhibitor: -1%

How did Oc1cccc2cccnc12 do in these assays?
KAT2A inh: 9%; TDP1 cell noCPT: 2.6µM*; TDP1 block: 11%; TDP1 cell CPT: 3.3µM*; VDR inhibitor: -4%

Results for CN(C)c1c([N+](=O)[O-])cc(N2C(=O)C=CC2=O)cc1[N+](=O)[O-] ?
TDP1 cell noCPT: 1.3µM*; PLK1 PBD inh: 3µM*; TDP1 cell CPT: 1.3µM*; VDR inhibitor: 16µM*

What do the screens show for `CC(NC(=O)CNC(=S)N(Cc1ccccc1)Cc1cccnc1)c1ccccc1` (stereo not given)?
KAT2A inh: -5%; TDP1 cell noCPT: inconclusive; TDP1 block: 5%; PLK1 PBD inh: -8%; TDP1 cell CPT: inconclusive; VDR inhibitor: 4%

What do the screens show for `Cc1ccc2cc(C=C(C#N)C#N)c(Cl)nc2c1`?
KAT2A inh: -4%; TDP1 cell noCPT: 2.9µM*; TDP1 block: 3%; PLK1 PBD inh: 8.4µM*; TDP1 cell CPT: 2.1µM*; VDR inhibitor: 35µM*

How did Cc1c(C=C2C(=O)N(C)C(=S)N(C)C2=O)c2ccccc2n1CC(=O)NCC1CCCO1 (stereo not given) do in these assays?
KAT2A inh: -9%; TDP1 cell noCPT: inconclusive; TDP1 block: 9%; PLK1 PBD inh: 2.7µM*; TDP1 cell CPT: inconclusive; VDR inhibitor: inconclusive

How did CC(C)(C)NCC(O)c1cc(Cl)c(N)c(C(F)(F)F)c1 (stereo not given) do in these assays?
KAT2A inh: -4%; TDP1 cell noCPT: -16%; TDP1 cell CPT: 14%; VDR inhibitor: -4%

What do the screens show for `O=C(c1ccncc1)N1CCC2(CC1)CN(Cc1ccccc1)C2`?
KAT2A inh: -14%; TDP1 cell noCPT: 12%; TDP1 cell CPT: -12%; VDR inhibitor: 13%

Results for Oc1ccccc1-[n+]1c(-c2ccccc2)cc(-c2ccccc2)cc1-c1ccccc1 ?
KAT2A inh: -11%; TDP1 cell noCPT: 2.3µM*; PLK1 PBD inh: 3%; TDP1 cell CPT: 1.3µM*; VDR inhibitor: 15%

What do the screens show for `O=C(Oc1ccc(Cl)cc1)N1CCOCC1`?
KAT2A inh: 1%; TDP1 cell noCPT: inconclusive; PLK1 PBD inh: 11µM*; TDP1 cell CPT: inconclusive; VDR inhibitor: 79µM*

What do the screens show for `Cc1occc1C(=O)Nc1cccc(-c2nc(CNC(=O)c3cccc(C#CC(C)(C)O)c3)c(C)o2)c1`?
TDP1 cell noCPT: 21µM*; TDP1 cell CPT: -4%[9.04 µM]

Results for CCCCC/C=C\C/C=C\C/C=C\C/C=C\CCCC(=O)NCCO ?
KAT2A inh: -5%; TDP1 block: 10%; VDR inhibitor: 71µM*!

How did Clc1ccccc1C(c1ccccc1)(c1ccccc1)n1cccn1 do in these assays?
KAT2A inh: 24%; TDP1 block: 6%; VDR inhibitor: -5%

How did Cc1ccc(S(=O)(=O)N(CC(=O)NCCSc2ccc(Cl)cc2)c2ccccc2C)cc1 do in these assays?
KAT2A inh: -10%; TDP1 cell noCPT: 23µM*; TDP1 block: 7%; TDP1 cell CPT: 21µM*; VDR inhibitor: -1%
